Laboratory results: PubChem BioAssay AID1159580 (chemical genetic matrix, 2015)
Values joined by “and” are separate entries in the source; they are usually repeats but may differ in a detail not shown here. Identical values can stand only once. Screen size: about 5,500 compounds; about 2,000 (36%) were called active. Not shown: some 18% with an inconclusive outcome. No stated cut-off is given here; in the data, active means normalized growth mostly below about 0.91 (no sharp cut-off); inconclusive means no clear call, values can overlap the other calls; inactive means mostly above about 0.92. This is one part of the list.

Experiment: chemical genetic growth profiling, strain panel (AID 1159580);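 further: tested at 20 µM; growth read once vehicle control cultures reached saturation at 30 °C; 1 = growth at the plate median or of vehicle wells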
Conditions: S. cerevisiae deletion strains, growth OD

Measured: normalized growth

C[C@@H]1O[C@@H](O[C@H]2C[C@@H](O)[C@]3(CO)C4C(CC[C@]3(O)C2)[C@@]2(O)CC[C@H](C3=CC(=O)OC3)[C@@]2(C)C[C@H]4O)[C@H](O)[C@H](O)[C@H]1O (some centres not stated)
inactive: locus YAL021C, strain ccr4, stronger effect = lower value 1.01 | locus YAL026C, strain drs2, stronger effect = lower value 1.02 | locus YAL030W, strain snc1, stronger effect = lower value 1.03 | locus YBL061C, strain skt5, stronger effect = lower value 1.02 | locus YBR009C, strain hhf1, stronger effect = lower value 1.04 | locus YBR021W, strain FUR4, stronger effect = lower value 1.05 | locus YBR023C, strain chs3, stronger effect = lower value 1.03 | locus YBR171W, strain sec66, stronger effect = lower value 1.04 | locus YBR229C, strain ROT2, stronger effect = lower value 1.02 | locus YBR231C, strain swc5, stronger effect = lower value 1.01 | locus YBR279W, strain paf1, stronger effect = lower value 1.02 | locus YCL011C, strain gbp2, stronger effect = lower value 1.02 | locus YCL016C, strain dcc1, stronger effect = lower value 1.04 | locus YCL029C, strain bik1, stronger effect = lower value 0.99 | locus YCL061C, strain MRC1, stronger effect = lower value 1.01 | locus YCL069W, strain vba3, stronger effect = lower value 1.03 | locus YCR088W, strain abp1, stronger effect = lower value 1.02 | locus YDL005C, strain med2, stronger effect = lower value 1.02 | locus YDL035C, strain GPR1, stronger effect = lower value 1.05 | locus YDL040C, strain nat1, stronger effect = lower value 1.02 | locus YDL074C, strain BRE1, stronger effect = lower value 1.04 | locus YDL101C, strain DUN1, stronger effect = lower value 1.02 | locus YDL185W, strain tfp1, stronger effect = lower value 1 | locus YDL192W, strain arf1, stronger effect = lower value 0.994 | locus YDR001C, strain nth1, stronger effect = lower value 1.02 | locus YDR069C, strain doa4, stronger effect = lower value 0.997 | locus YDR101C, strain arx1, stronger effect = lower value 0.994 | locus YDR137W, strain rgp1, stronger effect = lower value 1.02 | locus YDR159W, strain sac3, stronger effect = lower value 1 | locus YDR162C, strain NBP2, stronger effect = lower value 1.03 | locus YDR195W, strain ref2 1.01 | locus YDR297W, strain sur2, stronger effect = lower value 1.02 | locus YDR318W, strain mcm21, stronger effect = lower value 0.998 | locus YDR334W, strain swr1, stronger effect = lower value 1.03 | locus YDR335W, strain msn5, stronger effect = lower value 1.03 | locus YDR388W, stronger effect = lower value 0.992 | locus YDR392W, strain spt3, stronger effect = lower value 0.981 | locus YDR502C, strain sam2, stronger effect = lower value 0.989 | locus YEL003W, strain gim4, stronger effect = lower value 1.03 | locus YEL037C, strain rad23, stronger effect = lower value 1.03 | locus YEL061C, strain CIN8 (second series), stronger effect = lower value 1.03 | locus YEL061C, strain CIN8, stronger effect = lower value 1.02 | locus YER015W, strain faa2, stronger effect = lower value 1.02 | locus YER016W, strain bim1, stronger effect = lower value 1.01 | locus YER110C, stronger effect = lower value 0.985 | locus YER111C, strain swi4, stronger effect = lower value 1.02 | locus YER155C, strain BEM2 (second series), stronger effect = lower value 1.01 | locus YER155C, strain BEM2, stronger effect = lower value 1.01 | locus YER167W, strain BCK2, stronger effect = lower value 1.03 | locus YFR010W, strain ubp6, stronger effect = lower value 1.03 | locus YGL078C, strain dbp3, stronger effect = lower value 0.992 | locus YGL086W, strain mad1, stronger effect = lower value 0.996 | locus YGL167C, strain pmr1, stronger effect = lower value 1.03 | locus YGL173C, strain kem1, stronger effect = lower value 1.02 | locus YGL227W, strain vid30, stronger effect = lower value 1.03 | locus YGL240W, strain doc1, stronger effect = lower value 0.997 | locus YGL248W, strain PDE1, stronger effect = lower value 1.02 | locus YGL253W, strain hxk2, stronger effect = lower value 1.01 | locus YGR135W, strain pre9, stronger effect = lower value 1.01 | locus YGR252W, strain gcn5, stronger effect = lower value 0.98 | locus YHR013C, strain ard1, stronger effect = lower value 1.04 | locus YHR027C, strain rpn1, stronger effect = lower value 1.02 | locus YHR030C, strain SLT2, stronger effect = lower value 1.02 | locus YHR079C, strain IRE1 (second series), stronger effect = lower value 0.987 | locus YHR079C, strain IRE1, stronger effect = lower value 1.02 | locus YHR094C, strain hxt1, stronger effect = lower value 0.983 | locus YHR129C, strain ARP1, stronger effect = lower value 1.02 | locus YHR142W, strain chs7, stronger effect = lower value 1.04 | locus YHR200W, strain rpn10, stronger effect = lower value 0.999 | locus YIL066C, strain RNR3, stronger effect = lower value 1.05 | locus YIL073C, strain SPO22, stronger effect = lower value 0.981 | locus YIL125W, strain kgd1, stronger effect = lower value 0.994 | locus YIR030C, strain dcg1, stronger effect = lower value 0.991 | locus YJL092W, strain hpr5, stronger effect = lower value 1.02 | locus YJL095W, strain BCK1 (second series), stronger effect = lower value 1.05 | locus YJL095W, strain BCK1, stronger effect = lower value 1.03 and 1.01 | locus YJL115W, strain asf1, stronger effect = lower value 1.03 | locus YJL129C, strain trk1, stronger effect = lower value 1.04 | locus YJL134W, strain LCB3, stronger effect = lower value 1.01 | locus YJL154C, strain vps35, stronger effect = lower value 1.02 | locus YJL164C, strain tpk1, stronger effect = lower value 1.02 | locus YJL166W, strain qcr8, stronger effect = lower value 1.01 | locus YJL168C, strain set2, stronger effect = lower value 0.987 | locus YJL187C, strain SWE1 (second series), stronger effect = lower value 1.03 | locus YJL187C, strain SWE1, stronger effect = lower value 1.02 | locus YJR043C, strain POL32, stronger effect = lower value 1.05 | locus YJR066W, strain TOR1, stronger effect = lower value 0.989
